GRP78 ERSR act = qHTS for Inducers of the Endoplasmic Reticulum Stress Response (ERSR) in Human Glioma: qHTS; U87-MG GRP78 promoter luciferase reporter, 16 h; Potency, µM, hits mostly activators; hit rate 0.02% among 420,000; AID 602332, 2012; further: series mostly up to about 76 µM; nearly all actives have a fitted effect of over 35% in size
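ERSR induction read as luciferase luminescence (Bright-Glo, 10 min at room temperature) in stably transfected human U87-MG glioma cells exposed to compounds for 16 h, using GRP78 as sensor.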
DRD3 antagonist = qHTS of D3 Dopamine Receptor Antagonist: qHTS. max response, negative = inhibition, %. AID 652054, 2013. D(3) dopamine receptor (Homo sapiens), P35462. hit rate 2.5% among 360,000. D3R cells, DiscoveRx beta-arrestin luminescence, antagonist mode; stronger effect = lower value; in the data active means max response below about -50%; inconclusive means no clear call, values can overlap the other calls
Target sequence (P35462 whole entry, looked up): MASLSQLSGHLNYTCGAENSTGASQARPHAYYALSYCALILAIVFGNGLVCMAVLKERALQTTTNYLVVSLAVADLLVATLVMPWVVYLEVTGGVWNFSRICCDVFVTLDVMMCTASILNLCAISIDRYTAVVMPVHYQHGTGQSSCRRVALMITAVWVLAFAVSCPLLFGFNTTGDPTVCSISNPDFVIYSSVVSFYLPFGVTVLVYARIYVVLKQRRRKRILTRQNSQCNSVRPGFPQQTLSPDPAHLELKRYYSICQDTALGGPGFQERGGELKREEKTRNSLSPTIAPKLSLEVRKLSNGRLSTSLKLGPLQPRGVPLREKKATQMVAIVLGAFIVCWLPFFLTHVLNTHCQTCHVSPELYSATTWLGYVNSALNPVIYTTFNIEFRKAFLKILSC
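Cells expressing the human receptor were seeded at 1500 cells/well, incubated overnight at 37 degrees C in 5% CO2, then exposed to library compounds with dopamine controls for 90 minutes at 37 degrees C before luminescent detection.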
D3 ag = qHTS of D3 Dopamine Receptor Agonist: qHTS; D3R DiscoveRx beta-arrestin cells, luminescence, 90 min; hit rate 0.58% among 410,000; max activation, %; in the data active means max activation above about 30%
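Agonist-mode cell screen: cells plated at 1500/well and incubated overnight at 37 °C, then exposed to library compounds for 90 min at 37 °C. Detection reagent was added for 30–60 min at room temperature, and luminescence was read.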
Nrf2 activator = qHTS of Nrf2 Activators. AREc32 ARE-luciferase reporter (MCF7-derived line), luminescence, 24 h. Potency, µM (top dose mostly 46.1 µM), most hits filed as activators. hit rate 0.31% among 410,000; further: nearly all actives have a fitted effect of over 65% in size
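Luminescent ARE reporter assay in AREc32_Fluc cells: overnight plating at 37 deg C, 24 hr compound incubation, Steady-Glo added, 30 min RT before reading.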
Hits are given with their value; i = inactive; ? = inconclusive; nt = no result shown; ! = repeats disagree; [ ] = remark or other dose. Compounds with a hit are over-represented: about 3% of the library has one in this group of screens. Unless noted, the call rests on the fitted dose curve; in most records, active means well fitted curve in the direction sought with a large enough effect; inconclusive means small, poorly fitted or top-dose-only effect, or another doubt; inactive means no such curve, though single readings can be large; an effect the other way counts as inactive or inconclusive.

SMILES	GRP78 ERSR act	DRD3 antagonist	D3 ag	Nrf2 activator
Cc1ccc(Cl)cc1-c1cc(C(=O)NCc2ccc(C(F)(F)F)cc2)[nH]n1	i	-54	i	i
CC(NC(=O)/C(C#N)=C/c1ccc([N+](=O)[O-])o1)c1ccccc1 (configuration not stated)	i	-96.0	i	i
O=C(NC1CC2CCC(C1)N2Cc1ccccc1)c1cccc(F)c1 (configuration not stated)	i	-117	i	i
CN(C)c1ccc(-c2ccnc3c2CC(C)(C(=O)Nc2ccc(F)c(Cl)c2)O3)cc1 (configuration not stated)	i	i	69	i
Cc1ccc(-c2nc(C)c(CCNC(=O)C(=O)Nc3ccc(C)c(Cl)c3)s2)cc1	i	nt	i	i
COc1ccc(CN2CCN(C(=O)c3ccco3)CC2)cc1OC	i	i	44.8	i
O=C1C=C(c2cccc(OCc3ccccc3)c2)C[C@@H](c2ccc3c(c2)OCO3)C1	i	i	35	i
Cc1onc(-c2ccccc2)c1C(=O)N1CCCN(C(=O)c2c(-c3ccccc3)noc2C)CC1	i	i	i	i
O=C1C=CC(=O)N1CCCCCCCCCCN1C(=O)C=CC1=O	i	-100	i	?
COc1ccccc1CNC(=O)Cc1ccc(C)cc1	i	i	i	i
COC(=O)c1c(NC(=O)c2ccc(Br)s2)sc2c1CCC2	i	i	30	i
CCCCCCNCc1cccc(Br)c1	i	-81.4	i	i
CCC1CN(Cc2cccn2-c2ccccn2)Cc2cc(OC)ccc2O1 (configuration not stated)	i	nt	nt	nt
COCc1ccc(C(=O)N2CCOc3c(cc(-c4cc(C)c5cccc(OC)c5n4)cc3OC)C2)o1	i	nt	nt	nt
CCc1ccc2oc(-c3cccc(N)c3)nc2c1	i	-52	i	?
CC1CCC(NC(=O)Cn2c3c(c(-c4ccccc4Cl)cc2=O)CCC3)CC1 (configuration not stated)	i	-77	i	i
COC(=O)c1cc(CNC(=O)c2ccccc2)cc(NC(=O)c2ccccc2OC)c1	i	nt	nt	nt
CCC(C(=O)O)C1OC(C(C)C(O)C(C)C(=O)C(CC)C2OC3(C=CC(O)C4(CCC(C)(C5CCC(O)(CC)C(C)O5)O4)O3)C(C)CC2C)C(C)CC1C (configuration not stated)	i	nt	nt	nt
O=C(c1ccc2[nH]ccc2c1)N1CCOc2ccc(CN3CCN(c4ccccn4)CC3)cc2C1	i	nt	nt	nt
O=C(CCN1CCc2ccccc2CC1)c1ccc2c(c1)OCCO2	i	-94	i	?
C[C@@H]1NC(=O)[C@@H](N)CNC(=O)[C@H](C2CCNC(N)=N2)NC(=O)/C(=C/NC(N)=O)NC(=O)[C@H](CNC(=O)C[C@@H](N)CCCN)NC1=O (some centres not stated)	nt	nt	i	nt
COc1cccc(-c2nnc(SCC(=O)N3CCCc4ccccc43)o2)c1	i	-52	i	i
CN(C)CC1CCCCC1C1(O)c2ccccc2CSc2sccc21 (configuration not stated)	i	-73	i	i
Cc1cc2nccc(C)c2cc1C	i	nt	nt	nt
Cn1cc(S(C)=O)c(=O)c2ccc(F)cc21 (configuration not stated)	i	nt	i	nt
SMILES	GRP78 ERSR act	DRD3 antagonist	D3 ag	Nrf2 activator
COc1ccc(CNS(=O)(=O)NCc2ccccc2)cc1	i	i	i	i
CCCc1cc(C(=O)Nc2ccc(F)c(Cl)c2)no1	i	-51	i	i
COc1ccc(Cl)cc1C(=O)C1CCCN(Cc2cnc(N3CCOCC3)s2)C1 (configuration not stated)	i	-79.1	i	i
Cc1ccc(C(=O)N(Cc2cc3ccc(F)cc3nc2N2CCC(O)CC2)CC2CCCO2)cc1 (configuration not stated)	i	nt	nt	nt
CN(C)CCCN1c2ccccc2CCc2ccc(Cl)cc21	i	-103.5	i	i
CN1CCC(OC(=O)c2ccccc2)CC1	i	i	i	i
CN(C)c1nc2cc3c(cc2cc1CN(CC1CCCO1)C(=O)c1cccc(F)c1)OCO3 (configuration not stated)	i	nt	nt	nt
O=C(Nc1cccc2ccccc12)/C(Cl)=C/c1ccccc1	i	i	i	10µM
Cc1cccc(NC(=O)c2nc(S(C)(=O)=O)ncc2Cl)c1	i	nt	i	i
COc1cccc(-n2nc(C#N)c(Cl)cc2=O)c1	i	-87	i	?
Cc1ccccc1C(=O)N1CCc2c(cnc(C)c2CNC(=O)CN2CCCCC2)C1	i	nt	nt	nt
CC12CCC(C(=O)N(CCCCN3CCN(Cc4ccccc4)CC3)C1=O)C2(C)C (configuration not stated)	i	-74.3	i	i
O=C(NC1CCC(n2cc(C(=O)NC3CC3)nn2)CC1)C(=O)c1ccccc1 (configuration not stated)	i	nt	nt	nt
Cc1ncc2c(c1CNC(=O)c1ccc3c(c1)OCO3)CCN(C(=O)c1cnsn1)C2	i	nt	nt	nt
Cc1cc2nc(NC(=O)C3(C)CCN3C(=O)C(C)C)[nH]c2cc1C (configuration not stated)	i	i	66	i
CCc1cc2c(NCCO)ncnc2s1	i	i	i	i
CCOC(=O)N1CCC(N2CCCC(C(=O)c3cc(F)ccc3OC)C2)CC1 (configuration not stated)	i	-67.6	i	i
CCOC(=O)c1cnc(-n2nc(C)cc2C)nc1NCc1ccccc1	i	i	i	i
Cc1ccccc1NC(=S)NCCC(c1ccccc1)c1ccccc1	i	-59.8	i	i
CC[C@H](C)[C@H](NC(=O)[C@H](CC(C)C)NC(=O)[C@H](CC(N)=O)NC(=O)[C@@H](NC(=O)[C@@H](N)Cc1ccc(O)cc1)[C@@H](C)CC)C(=O)N[C@@H](Cc1ccc(O)cc1)C(=O)N[C@@H](CCCN=C(N)N)C(=O)N[C@@H](CC(C)C)C(=O)N[C@@H](CCCN=C(N)N)C(=O)N[C@@H](Cc1ccc(O)cc1)C(N)=O	i	nt	nt	nt
C(=C\c1ccnc2ccccc12)/c1ccc(-[n+]2cc[n+](-c3ccc(/C=C/c4ccnc5ccccc45)cc3)cc2)cc1	i	nt	nt	nt
CCOC(=O)C1CCCN(CC(=O)Nc2c(F)c(F)c(F)c(F)c2F)C1 (configuration not stated)	i	i	i	i
COc1ccc(/C=C/C(=O)O)cc1S(=O)(=O)NCc1ccccc1	i	i	35.5	i
Cc1ccc2nc(C(C)(C)C)c(Cc3ccsc3)n2c1	i	-107.0	i	i
O=c1[nH]c(O)c(/C=C2\C=Nc3ccc(Br)cc32)[nH]1	i	i	i	10µM
Cc1ccc(C(CNC(=O)c2ccco2)N2CCN(C)CC2)cc1 (configuration not stated)	i	-56.9	i	i
COc1cccc(C(=O)N(Cc2cc3ccc(C)cc3nc2N(C)C)C2CC2)c1OC	i	nt	nt	nt
COC(=O)c1c(-c2cccs2)csc1NC(=O)c1cc(OC)c(OC)c(OC)c1	i	nt	35.7	i
COC(=O)[C@@H]1CCCN1Cc1ccc2c(c1)CN(Cc1coc3ccc(C)cc3c1=O)CCO2	i	nt	nt	nt

Compound activity (PubChem BioAssay)
